Reference: PubChem BioAssay (NCI)
This is part of a sample that, as a whole, favours compounds with a hit. Of some 83,000 tested, about 20% had one in any assay.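 Cell lines were cultured in 96-well plates, exposed to a single compound concentration, and assessed for percent growth 48 hours later.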 Unmarked numbers belong to inactive results. Activity calls are given as the source filed them. How the source made its calls: active means growth percent below 10; inactive means the rest.

How the values were obtained:
Test in all cases: NCI-60 one-dose screen, 48 h (100 = growth as untreated, 0 = no growth, -100 = all killed)
Conditions in all cases: 10 µM unless noted
SK-MEL-2 melanoma = system: SK-MEL-2 melanoma
EKVX NSCLC = system: EKVX NSCLC
SN12C renal = system: SN12C renal
UO-31 renal = system: UO-31 renal
TK-10 renal = system: TK-10 renal
ACHN renal = system: ACHN renal
CAKI-1 renal = system: CAKI-1 renal
A498 renal = system: A498 renal
CCRF-CEM leukemia = system: CCRF-CEM leukemia
MOLT-4 leukemia = system: MOLT-4 leukemia

Compound	growth (SK-MEL-2 melanoma)	growth (EKVX NSCLC)	growth (SN12C renal)	growth (UO-31 renal)	growth (TK-10 renal)	growth (ACHN renal)	growth (CAKI-1 renal)	growth (A498 renal)	growth (CCRF-CEM leukemia)	growth (MOLT-4 leukemia)
COc1ccc(Cn2cc(C(=O)N=Nc3c(O)[nH]c4c(C)cccc34)nn2)cc1	91.9%	107%	62.1%	14.9%	56.1%	38.2%	77.1%	101%	82.8%	83.5%
O=C1Nc2ccccc2/C1=C/c1cccn1C(=O)c1ccc(Cl)s1	86.7%	22.6%	86.2%	65.1%	50.6%	47.7%	64%	67.4%	26.6%	30.3%
CSC1=Nc2c(c(C)c(-c3ccccc3)n2CCCC(=O)O)C2=NC(=O)C[C@H](C)N12	107%	92.8%	122%	88.6%	118%	121%	103%	128%	98.4%	104%
COc1ccc(C2=NN(C(C)=O)C(c3cn(-c4ccccc4)nc3-c3ccc(Cl)cc3)C2)cc1 (stereo not given)	63.7%	41.3%	32.8%	38.5%	12.1%	8.45% (active)	28%	80.2%	24%	43.6%
O=C(Nc1ccccc1[N+](=O)[O-])c1ccc(Cl)c(Cl)c1	95.6%	85.3%	94.7%	71.1%	124%	94.7%	92.8%	58.7%	106%	96.7%
N#Cc1cncc(-c2ccc3ncnc(Nc4cccc(Cl)c4)c3c2)c1	90.5%	40.7%	82.9%	71%	43.9%	58.6%	66.1%	33.4%	101%	87.5%
N#C/C(=C\c1ccc([N+](=O)[O-])cc1)n1nnc2cc(F)c(F)cc21	95.9%	82.1%	4.63% (active)	-77.8% (active)	6.11% (active)	-74.9% (active)	6.07% (active)	67.6%	4.63% (active)	3.58% (active)
O=C(Nc1ncc(Cc2cc(C(F)(F)F)ccc2Cl)s1)c1cccs1	45%	57.3%	70.9%	58.9%	71.7%	67.2%	41.7%	62.2%	45.4%	29.4%
CCCCNC(=O)Oc1ccc(/C(=C(/C)Cc2ccc(OC)cc2)c2ccc(OCCN3CCCCCC3)cc2)cc1	102%	77.5%	71%	57.6%	83.1%	102%	83.5%	98.3%	47.7%	45%
N#Cc1cccc(C2C3=C(COC3=O)N(CCO)c3cc4c(cc32)CCC4)c1 (stereo not given)	24.5%	41.4%	34.3%	39%	54.2%	26%	34.7%	-6.54% (active)	7.42% (active)	13.5%
O=C(Nc1cc(Cl)ccc1O)c1cccc(Nc2ccnc(C(F)(F)F)c2)c1	56.2%	9.67% (active)	35%	25.5%	46.6%	27.2%	-2.35% (active)	45.3%	8.35% (active)	-41.2% (active)
C=C(C)[C@@H]1CCC[C@]2(C(=O)N3CCN(C)CC3)CC[C@]3(C)[C@@H](CC[C@@H]4[C@@]5(C)CC/C(=N\NC(=O)c6ccncc6)C(C)(C)[C@@H]5CC[C@]43C)[C@@H]12	106%	111%	80.1%	73.4%	116%	88.3%	80.7%	119%	25.9%	55.9%
CCNC(=O)Oc1ccc(/C(=C(/CC)Cc2ccccc2)c2ccc(OCCN3CCCC3)cc2)cc1	108%	88.3%	92.7%	83.5%	91.2%	95.1%	96.8%	89.3%	87.2%	75.9%
C=C1C(=O)O[C@H]2[C@H]1CC/C(Cn1cc(CCC)nn1)=C\CC[C@@]1(C)O[C@@H]21	44.7%	77.4%	23.1%	0.946% (active)	-15.9% (active)	-0.504% (active)	5.35% (active)	39%	-27.4% (active)	-1.09% (active)
C[C@]1(O)CC(=O)[C@]2(O)C3=C(C=C[C@]2(O)C1)C(=O)c1c(O)cccc1C3=O	89.7%	73.8%	3.18% (active)	-96.6% (active)	-82.8% (active)	-100% (active)	-59.8% (active)	117%	0.446% (active)	-12.8% (active)
CCOC(=O)C(Cc1ccc(OC)cc1)C(=O)OCC	43.4%	69.3%	40%	46.7%	46.6%	44.7%	-14.2% (active)	54.5%	14.3%	37.7%
O=C(C1=Cc2cc3ccccc3n2Cc2cnnn21)c1ccc(O)cc1	59%	89.9%	57.7%	63.1%	90.9%	75.4%	37.5%	111%	72.5%	44.6%
CCCCNC(=O)c1cc([N+](=O)[O-])cc(C2CCCCC2)c1O	19.5%	33.6%	31.9%	24.8%	49.1%	61.5%	35.3%	21.5%	36.5%	27.1%
Cn1cc(-c2csc(-c3c[nH]c4ccc(F)cc34)n2)c2ccnc(Cl)c21	104%	65.6%	73.6%	53%	69.8%	51%	69.8%	42.5%	50.5%	64.9%
O=C(CCCCCNC(=O)c1cc(=O)c(O)co1)Nc1ccccc1	105%	98.1%	110%	83.9%	93.6%	102%	95.3%	96%	95.1%	106%
COCCn1cc(-c2csc(-c3c[nH]c4ccc(Br)cc34)n2)c2cccnc21	35.9%	36.9%	51.2%	27.8%	36.6%	27.2%	49.4%	26.7%	14%	8.87% (active)
CCOC(=O)C1=C(C)C(Cl)=N/C1=C\c1[nH]c(Cl)c(C)c1C(=O)OCC	109%	99.5%	100%	86.5%	109%	107%	94.5%	104%	51.9%	80.3%
Nc1c(C(=O)Nc2cccc(Cl)c2)sc2nc3c(cc12)CCCC3	86.6%	94.8%	97.6%	90.3%	85.1%	94.4%	91.3%	87.6%	87.1%	84.8%
CN(CCCNC(=O)Cc1ccc2ccc3cccc4ccc1c2c34)CCCNc1cc(-c2ccc3ccccc3c2)nc2ccccc12	-59.5% (active)	-44.6% (active)	-66.2% (active)	-47.4% (active)	-58.2% (active)	-66.4% (active)	-36.9% (active)	-62% (active)	-74.5% (active)	-82.9% (active)
